Data as given in PubChem BioAssay (Tox21).
Where “and” joins values, the source holds several entries; their conditions need not be identical. Equal entries are not always repeated. Inconclusive results are not listed. Some structures have more than one record in an assay (separate samples or runs), and their calls can disagree. Calls of active or inactive are those of the source. Unless noted, calls follow the shape of the dose curve; as a rule, active = well fitted curve in the direction sought with a large enough effect in the repeat runs; inconclusive = weak or mixed curves; inactive = no such curve, though single readings can be large; an effect the other way counts as inactive or inconclusive.

How the values were obtained:
[1] = A CellTox Green Cytotoxicity Assay to monitor cytotoxicity in HEK293 cells - 32 hour (AID 1224881); also: nearly all actives have a fitted effect of over 40% in size; also: potency is read from the fitted curve at half-maximal effect
Outline: (§1)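 Real-time, in one plate: 600 HEK293 cells/well with dead-cell DNA dye, pinned compound after 5 h, 37 C incubation over 40 h; viable cells give no appreciable fluorescence.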

[2] = A CellTox Green Cytotoxicity Assay to monitor cytotoxicity in HepG2 cells - 0 hour (AID 1224882); also: nearly all actives have a fitted effect of over 35% in size; also: potency is read from the fitted curve at half-maximal effect
Outline: (§2)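 Cytotoxicity was tracked as dead-cell DNA fluorescence in HepG2 cells treated with test compounds at 37 C; each time-point value comes from one kinetic series spanning 0, 8, 16, 24, 32 and 40 h.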

[3] = A CellTox Green Cytotoxicity Assay to monitor cytotoxicity in HepG2 cells - 32 hour (AID 1224883); also: nearly all actives have a fitted effect of over 50% in size
Outline: as §2

[4] = A CellTox Green Cytotoxicity Assay to monitor cytotoxicity in HEK293 cells - 8 hour (AID 1224884); also: nearly all actives have a fitted effect of over 35% in size
Outline: as §1

[5] = qHTS RealTime-Glo MT Cell Viability Assay in HEK293 cells - 24 hour (AID 1224886); also: nearly all actives have a fitted effect of over 50% in size; also: potency is read from the fitted curve at half-maximal effect; as to activity change, negative = cytotoxicity: top concentration of the series differs between compounds
Outline: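 Assay medium contained NanoLuc luciferase plus cell-permeant prosubstrate, added with HEK293 cells at 600 cells/well. After 5 h at 37 C/5% CO2 compounds were added; plates stayed at 37 C for 40 h with serial luminescence reads.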

[6] = qHTS RealTime-Glo MT Cell Viability Assay in HEK293 cells - 8 hour (AID 1224887); also: nearly all actives have a fitted effect of over 50% in size; also: potency is read from the fitted curve at half-maximal effect; as to activity change, negative = cytotoxicity: top concentration of the series differs between compounds
Outline: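 Kinetic, non-lysing viability readout. Seed HEK293 (600/well) with reagent, incubate 5 h at 37 C/5% CO2, pin 23 nL compound in DMSO, incubate at 37 C, read luminescence at 0, 8, 16, 24, 32, 40 h.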

[7] = A CellTox Green Cytotoxicity Assay to monitor cytotoxicity in HEK293 cells - 16 hour (AID 1224888); also: nearly all actives have a fitted effect of over 35% in size
Outline: as §1

[8] = A CellTox Green Cytotoxicity Assay to monitor cytotoxicity in HepG2 cells - 8 hour (AID 1224890); also: nearly all actives have a fitted effect of over 45% in size
Outline: as §2

[9] = qHTS assay to identify small molecule antagonists of the estrogen receptor alpha (ER-alpha) signaling pathway using the BG1 cell line in the presence of 0.1 nM 17-beta-estradiol - cell viability counter screen (AID 1259241); also: nearly all actives have a fitted effect of over 40% in size
Outline: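 Estradiol-stimulated (0.1 nM) VM7Luc4E2 cells exposed to compounds 22 hr; viability measured by fluorescence of cleaved CellTiter-Fluor substrate after 30 min.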

[10] = qHTS assay to identify small molecule antagonists of the androgen receptor (AR) signaling pathway using the MDA cell line in the presence of 0.5 nM R1881 - cell viability counter screen (AID 1259242); also: nearly all actives have a fitted effect of over 45% in size
Outline: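 Cells seeded at 3,000/well and allowed 5 hr at 37C, 0% CO2 before compound transfer and R1881 (0.5 nM final) addition; 16 hr later, live-cell protease fluorescence indicated cytotoxicity.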

[11] = biological target: Estrogen receptor (Homo sapiens) (UniProt P03372); experiment: qHTS assay to identify small molecule antagonists of the estrogen receptor alpha (ER-alpha) signaling pathway using the BG1 cell line in the presence of 0.1 nM 17-beta-estradiol (AID 1259244); also: nearly all actives have a fitted effect of over 50% in size
Estrogen receptor (Homo sapiens), sequence (P03372 whole entry, looked up): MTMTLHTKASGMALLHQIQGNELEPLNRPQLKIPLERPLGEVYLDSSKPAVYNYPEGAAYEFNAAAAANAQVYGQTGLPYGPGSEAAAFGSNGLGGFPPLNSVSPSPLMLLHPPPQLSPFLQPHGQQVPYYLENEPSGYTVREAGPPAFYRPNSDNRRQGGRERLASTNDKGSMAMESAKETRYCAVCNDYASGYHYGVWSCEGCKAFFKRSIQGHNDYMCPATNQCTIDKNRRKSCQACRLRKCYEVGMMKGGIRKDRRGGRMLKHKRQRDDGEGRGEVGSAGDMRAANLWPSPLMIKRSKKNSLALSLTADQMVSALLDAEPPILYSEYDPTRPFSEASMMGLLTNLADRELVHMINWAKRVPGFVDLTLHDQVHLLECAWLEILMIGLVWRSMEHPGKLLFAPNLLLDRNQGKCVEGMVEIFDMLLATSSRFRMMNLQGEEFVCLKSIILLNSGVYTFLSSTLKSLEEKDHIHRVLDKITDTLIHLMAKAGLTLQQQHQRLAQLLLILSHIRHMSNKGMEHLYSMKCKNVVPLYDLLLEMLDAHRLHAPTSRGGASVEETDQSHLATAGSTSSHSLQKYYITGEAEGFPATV
Outline: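 Luciferase signal from VM7Luc4E2 ERE-reporter cells, co-dosed with test compound and 0.1 nM final 17beta-estradiol for 22 h, read with ONE-Glo.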

[12] = qHTS assay to identify small molecule phospholipidosis (PLD) inducers (AID 1259344; active = well fitted curve in the direction sought with a large enough effect; an effect the other way counts as inactive or inconclusive)
Outline: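 Read-out is LipidTOX Red fluorescence (ex 595/em 615) imaged in HepG2 cells after 24 h compound exposure at 37 C, with Hoechst nuclear counterstain (ex 352/em 461) allowing per-cell normalisation.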

[13] = qHTS assay to identify small molecule HDAC inhibitors - cell viability counter screen (AID 1259365)
Outline: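 After overnight seeding at 1,500 cells per well, wild-type HCT-116 cultures took up compounds in DMSO for 2hr at 37 C. Viable cell content came from luminescence with CellTiter-Glo.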

[14] = qHTS assay to identify small molecule agonists of the sonic hedgehog signaling (Shh) pathway - cell viability counter screen (AID 1259366); also: nearly all actives have a fitted effect of over 50% in size; also: potency is read from the fitted curve at half-maximal effect
Outline: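 Same-well cytotoxicity read. Gli1-Luc reporter 3T3 cells; compounds 24hr, 37C/5% CO2; CellTiter-Fluor fluorescence.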

[15] = qHTS assay to identify small molecule antagonists of the sonic hedgehog signaling (Shh) pathway - cell viability counter screen (AID 1259367); also: nearly all actives have a fitted effect of over 55% in size
Outline: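 Fluorescence read-out (CellTiter-Fluor, 1 hr at 37C) taken after 23 hr compound treatment of 3T3 Gli1-Luc cells stimulated with conditioned medium. Cells were seeded at 2,000 per well and pre-incubated 4 hr.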

[16] = qHTS assay to identify small molecule agonists of the sonic hedgehog signaling (Shh) pathway (AID 1259368; calls by dose curve;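 also: NIH/3T3-derived 3T3Gli1-Luc cells carrying a stable Gli1-driven firefly luciferase reporter; series mostly up to about 92 µM; nearly all actives have a fitted effect of over 15% in size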)
Outline: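 Following a 24 hr incubation with DMSO-dissolved compounds at 37 C, 5% CO2, Gli1-Luc NIH/3T3-derived cells received luciferase reagent for 30 min at room temperature prior to luminescence measurement.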

[17] = qHTS RealTime-Glo MT Cell Viability Assay in HepG2 cells - 0 hour (AID 1224889); also: nearly all actives have a fitted effect of over 50% in size
Outline: (§3)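 qHTS, HepG2, 600 cells/well, RealTime-Glo (NanoLuc + prosubstrate) added with cells; 5 h preincubation; DMSO compound addition; 37 C; luminescence at 0/8/16/24/32/40 h.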

[18] = qHTS RealTime-Glo MT Cell Viability Assay in HepG2 cells - 16 hour (AID 1224885); also: nearly all actives have a fitted effect of over 50% in size
Outline: as §3

[19] = biological target: Androgen receptor (Homo sapiens) (UniProt P10275); experiment: qHTS assay to identify small molecule antagonists of the androgen receptor (AR) signaling pathway using the MDA cell line in the presence of 0.5 nM R1881 (AID 1259243); also: nearly all actives have a fitted effect of over 50% in size
Androgen receptor (Homo sapiens), sequence (P10275 whole entry, looked up): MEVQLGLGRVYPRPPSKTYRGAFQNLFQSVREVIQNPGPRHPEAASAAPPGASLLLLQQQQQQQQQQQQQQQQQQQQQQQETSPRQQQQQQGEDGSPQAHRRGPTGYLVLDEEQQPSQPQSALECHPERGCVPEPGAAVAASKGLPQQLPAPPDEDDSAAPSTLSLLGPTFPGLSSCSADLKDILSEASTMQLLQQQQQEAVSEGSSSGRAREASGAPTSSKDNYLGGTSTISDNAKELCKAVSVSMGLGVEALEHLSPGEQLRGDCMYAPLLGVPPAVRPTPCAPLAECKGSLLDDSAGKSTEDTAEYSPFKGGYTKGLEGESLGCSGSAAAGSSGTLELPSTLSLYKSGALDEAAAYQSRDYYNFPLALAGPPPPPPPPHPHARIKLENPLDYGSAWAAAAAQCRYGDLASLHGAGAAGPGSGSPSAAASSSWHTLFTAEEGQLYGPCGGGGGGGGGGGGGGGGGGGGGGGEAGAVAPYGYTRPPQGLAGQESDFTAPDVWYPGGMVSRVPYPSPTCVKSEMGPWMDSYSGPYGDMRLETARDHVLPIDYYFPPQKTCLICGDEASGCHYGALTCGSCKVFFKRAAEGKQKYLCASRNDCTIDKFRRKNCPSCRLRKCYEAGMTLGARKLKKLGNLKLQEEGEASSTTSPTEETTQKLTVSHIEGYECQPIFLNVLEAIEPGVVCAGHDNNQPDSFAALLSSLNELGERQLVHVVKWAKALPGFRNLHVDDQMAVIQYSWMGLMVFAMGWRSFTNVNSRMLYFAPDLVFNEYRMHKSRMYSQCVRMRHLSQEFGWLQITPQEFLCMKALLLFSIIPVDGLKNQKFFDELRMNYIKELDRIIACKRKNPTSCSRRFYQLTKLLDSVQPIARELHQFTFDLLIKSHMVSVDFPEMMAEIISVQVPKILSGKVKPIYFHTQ
Outline: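 Luminescence from an AR/GR-responsive MMTV-luciferase construct in MDA-kb2 breast carcinoma cells, read 30 min after ONE-Glo, following 16 hr co-treatment with compounds and 0.5 nM R1881.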

[20] = qHTS assay to identify small molecule HDAC inhibitors (AID 1259364);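 also: wild-type HCT-116 cells with endogenous class I/II HDAC activity; top concentration of the series differs between compounds; nearly all actives have a fitted effect of over 45% in size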
Outline: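 HCT-116 wt cells, 1,500/well, overnight attach. Compounds (DMSO) 2 h, 37 °C. HDAC-Glo I/II, 30 min RT. Luminescence.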
% is scaled to controls: 0 for no effect and ±100 for the full control effect.

CC(=O)Nc1c(I)cc(I)c(C(=O)O)c1I
inactive: Potency [1] | Potency [2] | Potency [3] | Potency [4] | Potency [5] | Potency [6] | Potency [7] | Potency [8] | outcome [9] | Potency [10] | outcome [11] | Potency [12] | outcome [13] | Potency [14] | Potency [15] | outcome [16]

O=C(CCCN1CCC(O)(c2cccc(C(F)(F)F)c2)CC1)c1ccc(F)cc1
inactive: Potency [1] | Potency [2] | Potency [4] | Potency [17] | Potency [8] | outcome [9] | Potency [10] | outcome [13] | Potency [15]
active: Potency [5] 16.9 µM | Potency [6] 15.1 µM

CCN1CCC[C@H]1CNC(=O)c1cc(S(N)(=O)=O)ccc1OC
inactive: Potency [1] | Potency [3] | Potency [4] | Potency [18] | Potency [5] | Potency [6] | Potency [7] | Potency [17] | Potency [8] | outcome [9] | Potency [10] | Potency [19] | Potency [12] | outcome [13] | Potency [14] | Potency [15] | outcome [16]

CCCc1cc(C(N)=S)ccn1
inactive: Potency [1] | Potency [2] | Potency [3] | Potency [4] | Potency [5] | Potency [6] | Potency [7] | Potency [8] | outcome [9] | Potency [10] | outcome [11] | Potency [12] | Potency [20] | outcome [13] | Potency [14] | Potency [15] | outcome [16]

COC(=O)C1=C(C)NC(C)=C(C(=O)OC)C1c1ccccc1[N+](=O)[O-]
inactive: Potency [1] | Potency [2] | Potency [3] | Potency [4] | Potency [5] | Potency [6] | Potency [8] | outcome [9] | Potency [10] | outcome [11] | Potency [12] | outcome [13] | outcome [16]
active: Potency [14] 27.3 µM

CCCCCCCCCCCCN(CCCCCCCCCCCC)CCCCCCCCCCCC
inactive: Potency [1] | Potency [2] | Potency [3] | Potency [4] | Potency [5] | Potency [6] | Potency [7] | Potency [17] | outcome [9] | Potency [10] | Potency [20] | outcome [13] | Potency [14] | Potency [15] | outcome [16]

CCOC(=O)CCC(C)=O
inactive: Potency [1] | Potency [3] | Potency [4] | Potency [18] | Potency [5] | Potency [6] | Potency [7] | Potency [17] | Potency [8] | outcome [9] | Potency [10] | outcome [11] | outcome [13] | Potency [14] | Potency [15] | outcome [16]

O=C1CCCN1C1CCCCC1
inactive: Potency [1] | Potency [2] | Potency [3] | Potency [4] | Potency [6] | Potency [7] | Potency [8] | outcome [9] | Potency [10] | outcome [11] | Potency [20] | outcome [13] | Potency [14] | Potency [15] | outcome [16]

N=C(N)c1ccccc1
inactive: Potency [1] | Potency [2] | Potency [3] | Potency [4] | Potency [5] | Potency [6] | Potency [7] | Potency [17] | Potency [8] | outcome [9] | Potency [10] | Potency [20] | outcome [13] | Potency [14] | outcome [16]

Nc1nc2c(ncn2COC(CO)CO)c(=O)[nH]1
inactive: Potency [1] | Potency [2] | Potency [3] | Potency [4] | Potency [7] | Potency [8] | outcome [9] | Potency [10] | outcome [11] | Potency [12] | Potency [20] | outcome [13] | Potency [14] | Potency [15] | outcome [16]

CC(=O)CC(C)C
inactive: Potency [1] | Potency [3] | Potency [4] | Potency [18] | Potency [5] | Potency [6] | Potency [7] | Potency [17] | Potency [8] | outcome [9] | Potency [10] | Potency [19] | Potency [20] | outcome [13] | Potency [14] | outcome [16]

COC(=O)c1c(Cl)c(Cl)c(C(=O)OC)c(Cl)c1Cl
inactive and 138 nM (active): Potency [2]
inactive: Potency [3] | Potency [4] | Potency [18] | Potency [17] | outcome [9] | Potency [10] | outcome [11] | Potency [12] | Potency [20] | outcome [13] | Potency [14] | outcome [16]
inactive and 43.6 µM (active): Potency [1]

O=C(O)c1ccccc1OP(=O)(O)O
inactive: Potency [1] | Potency [3] | Potency [4] | Potency [18] | Potency [5] | Potency [6] | Potency [7] | Potency [17] | Potency [8] | outcome [9] | Potency [10] | outcome [11] | Potency [12] | Potency [20] | outcome [13] | Potency [15] | outcome [16]

CCc1nccnc1CC
inactive: Potency [1] | cytotoxicity [2] -0.271% [at 15.8 µM] | cytotoxicity increase [3] 4.25% [at 15.8 µM] | cytotoxicity increase [4] -4.27% [at 15.8 µM] | activity change, negative = cytotoxicity [5] 6.29% [at 15.8 µM] | activity change, negative = cytotoxicity [6] -0.69% [at 15.8 µM] | activity change [7] -4.2% [at 15.8 µM, stronger effect = higher value] | cytotoxicity increase [8] 4% [at 15.8 µM] | activity change, negative = cytotoxicity [9] -0.0848% [at 19 µM] | viability change, negative = cytotoxic [10] 6.4% [at 19 µM] | activity change, negative = inhibition [11] 2.66% [at 19 µM] | activity change, negative = inhibition [20] 0.718% [at 19 µM] | activity change, negative = cytotoxicity [13] 0.191% [at 19 µM] | viability change, negative = cytotoxic [14] 3.6% [at 19 µM] | Potency [15] | activity change [16] 0.457% [at 18.9 µM]

CCCCCCCCS(=O)(=O)Cl
inactive: Potency [1] | Potency [2] | Potency [3] | Potency [4] | Potency [5] | Potency [6] | Potency [7] | Potency [17] | Potency [8] | outcome [9] | Potency [10] | Potency [20] | outcome [13] | Potency [14] | Potency [15] | outcome [16]
